Rows were chosen to be rich in hits. Some 3.3% of all compounds tested hit in one or more screens of this group.
Smad3 FoxH1 inh – blocks human Smad3 binding to FoxH1 peptide; P84022; TR-FRET Smad3/Dy647-FoxH1 peptide binding, europium anti-His; inhibition, % at 25 µM; 0.29% of 88,000 active;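 active means compounds that reduce the energy-transfer binding signal between the protein and its labelled peptide by more than half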
ERa coact inh – ER-alpha (human) coactivator binding inhibition; P03372; TR-FRET ER-alpha LBD / SRC-1 peptide, estradiol-bound; inhibition, % at 25.6 µM; 1.7% of 86,000 active; in the data active means inhibition above about 50%
ERa coact pot – ER-alpha (human) coactivator binding potentiation. TR-FRET ERalpha-LBD/SRC-Cy5 coactivator binding, 2 h; 100 = basal binding, no effect. coactivator binding (% of control), % at 25.6 µM. P03372. 1.3% of 86,000 active; in the data active means activity above about 200%;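 further: binding measured in presence of low estradiol as agonist stimulus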
ERb coact inh – ER-beta (human) coactivator binding inhibition; Q92731; TR-FRET ER-beta LBD / SRC1-Cy5 peptide binding; receptor agonist-loaded with 1 µM estradiol; 1.3% of 86,000 active; inhibition, % at 25.6 µM;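 active means compounds whose percent inhibition of the receptor-coactivator binding signal exceeds about 50% in the single-dose screen, limit read from the data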
Target sequence (Q92731 whole entry, looked up, the tested form may be a part): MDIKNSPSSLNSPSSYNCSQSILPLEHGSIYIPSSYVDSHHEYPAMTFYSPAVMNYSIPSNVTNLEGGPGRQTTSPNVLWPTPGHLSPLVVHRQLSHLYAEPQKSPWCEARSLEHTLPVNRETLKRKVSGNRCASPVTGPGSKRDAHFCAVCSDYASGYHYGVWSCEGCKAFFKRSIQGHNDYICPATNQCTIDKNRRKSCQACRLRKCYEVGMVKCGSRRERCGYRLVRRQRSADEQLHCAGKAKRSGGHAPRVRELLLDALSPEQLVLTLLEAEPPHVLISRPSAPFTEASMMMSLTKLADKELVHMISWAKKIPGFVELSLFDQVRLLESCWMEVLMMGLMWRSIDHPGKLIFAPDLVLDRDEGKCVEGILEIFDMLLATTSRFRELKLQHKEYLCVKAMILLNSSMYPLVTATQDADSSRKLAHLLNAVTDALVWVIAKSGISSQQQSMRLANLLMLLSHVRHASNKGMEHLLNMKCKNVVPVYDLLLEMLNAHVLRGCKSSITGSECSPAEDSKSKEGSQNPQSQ
FAK blocker – blocks human focal adhesion kinase activity | Q05397 | biochemical FAK kinase activity assay | inhibition, %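 (tested at 7 µM)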 | 0.84% of 97,000 active | AID 727; in the data active means inhibition above about 19%
Large screens that a line does not name were inactive; [ ] = dose if it differs, or a comment.

CCc1c(C)sc(NC(=O)c2cnn3cccnc23)c1C#N	ERa coact pot 262[fluorescence artefact?]
O=C(Nc1nc(-c2ccc(S(=O)(=O)N3CCCCCC3)cc2)cs1)c1ccccc1	ERa coact pot 696[fluorescence artefact?]
Cc1nn2c(c1-c1ccccc1)NC1=C(C(=O)CCC1)C2c1cccnc1 (stereo not given)	none (no result: FAK blocker)
O=C(Cn1c(=O)n(Cc2ccco2)c(=O)c2c3c(sc21)CCCC3)Nc1ccccc1	none
c1ccc2c(c1)nnn2Cc1nnc2sc(-c3ccc4c(c3)OCCO4)nn12	none
O=C(Nc1nc(-c2ccc3c(c2)OCCO3)cs1)c1ccc(S(=O)(=O)N2CCCCC2)cc1	ERa coact pot 269[fluorescence artefact?]
O=C(O)C(=O)/C=C(\O)c1ccc(Br)cc1	none (no result: ERa coact inh, ERa coact pot, ERb coact inh, FAK blocker)
O=C(Nc1nc(-c2cccs2)cs1)c1ccc(S(=O)(=O)N2CCCC2)cc1	ERb coact inh 51[fluorescence artefact?]
COCCn1c(C)cc(C(=O)CSc2nnc(C)s2)c1C	none (no result: FAK blocker)
Cc1nc2ccc(-c3nc4cc(N)ccc4o3)cc2[nH]1	none
COc1ccc(Cc2nn3c(-c4ccccc4OC)nnc3s2)cc1	none (no result: FAK blocker)
COC(=O)CC[C@@H](C)[C@H]1CC[C@H]2[C@@H]3CC[C@H]4C[C@@H]5CC[C@@]4(C)[C@]3(O5)[C@H](Br)[C@@H](Br)[C@]12C	none (no result: ERa coact inh, ERa coact pot, ERb coact inh, FAK blocker)
COCCn1c(C)cc(C(=O)COC(=O)c2cc3c(s2)CCC3)c1C	ERa coact inh 76[fluorescence artefact?], ERb coact inh 66
COc1ccc(-c2nc(C3CCCCC3)no2)cc1OC	none (no result: Smad3 FoxH1 inh, ERa coact inh, ERa coact pot, ERb coact inh)
COCCN(CCOC)S(=O)(=O)c1ccc(C(=O)Nc2nc(-c3ccncc3)cs2)cc1	ERa coact pot 211
Cc1nc2c(n1C1CCCCC1)C(=O)c1ccccc1C2=O	none (no result: Smad3 FoxH1 inh, ERa coact inh, ERa coact pot, ERb coact inh)
C=CCn1c(COc2cccc(C)c2)nnc1SCC(=O)NC(=O)NCc1ccco1	ERa coact inh 61
NC(=O)Cn1c(=O)n(Cc2ccco2)c(=O)c2c3c(sc21)CCCCC3	ERa coact inh 91[fluorescence artefact?], ERb coact inh 90[fluorescence artefact?]
CN(C)S(=O)(=O)c1ccc(C(=O)Nc2nc(-c3cccs3)cs2)cc1	none
O=C(O)c1[nH]c2c([N+](=O)[O-])cc([N+](=O)[O-])cc2c1C(=O)O	none (no result: ERa coact inh, ERa coact pot, ERb coact inh, FAK blocker)
CC(C)(N)CO[C@@H]1C[C@@H]2CC[C@@]1(C)C2(C)C	none (no result: ERa coact inh, ERa coact pot, ERb coact inh, FAK blocker)
CN(C)Cc1cc(Cl)c(O)c(CN(C)C)c1	none (no result: ERa coact inh, ERa coact pot, ERb coact inh, FAK blocker)
c1ccc(-c2nc(C3CCCCC3)no2)cc1	ERb coact inh 68
O=C1C2=C(Nc3cc([N+](=O)[O-])ccc3N2)O[C@@H]1c1c[nH]c2ccc(COc3ccccc3)cc12	none (no result: ERa coact inh, ERa coact pot, ERb coact inh, FAK blocker)
CCOc1ccc(-c2nn3c(-c4ccc(OC)cc4)nnc3s2)cc1	ERa coact pot 677[fluorescence artefact?] (no result: FAK blocker)
CN(C)Cc1cc(O)c(O)c(CN(C)C)c1	Smad3 FoxH1 inh 54 (no result: ERa coact inh, ERa coact pot, ERb coact inh, FAK blocker)
CCOc1ccc(-c2nn3c(-c4ccccc4)nnc3s2)cc1	none
Nc1nc(Cl)cc(NCCO)n1	none (no result: ERa coact inh, ERa coact pot, ERb coact inh, FAK blocker)
Cn1c2ccccc2c(=O)c2c(=O)n(C3CCCCC3)c(-c3cccs3)nc21	ERa coact pot 436[fluorescence artefact?]
Cc1ccc(C)c(SCC(=O)OCC(=O)c2ccco2)c1	ERa coact inh 65, ERb coact inh 63
N#C/C(=C\N1CCNC1=S)C(=O)c1ccc2ccccc2c1	none (no result: ERa coact inh, ERa coact pot, ERb coact inh, FAK blocker)
COc1ccc(C(=O)Nc2nc3c(s2)Cc2cc(OC)ccc2-3)cc1	ERa coact inh 95[fluorescence artefact?], ERb coact inh 55
Cc1ccc(-c2nnc3sc(-c4ccc5c(c4)OCCO5)nn23)cc1	ERa coact pot 303
COC(=O)c1sc(N2C(=O)c3oc4ccccc4c(=O)c3C2c2cccs2)nc1C (stereo not given)	none (no result: Smad3 FoxH1 inh, ERa coact inh, ERa coact pot, ERb coact inh)
Nc1ccc2oc(-c3ccc4nc[nH]c4c3)nc2c1	ERa coact inh 77[fluorescence artefact?]
CCOC(=O)c1c(C)oc2c1c1c(c3ccccc32)OCN(Cc2ccccn2)C1	none (no result: Smad3 FoxH1 inh, ERa coact inh, ERa coact pot, ERb coact inh)
CCOc1ccc(C(=O)Nc2ccc(NC(=O)c3ccco3)c(Cl)c2)cc1Cl	ERa coact pot 715[fluorescence artefact?]
O=C(CSc1nnc(-c2ccncc2)n1-c1ccc(F)cc1)NC(=O)NCc1ccco1	ERa coact inh 68[fluorescence artefact?], ERb coact inh 55[fluorescence artefact?]
CC(=O)NC1=C(OS(=O)(=O)c2ccc(C)cc2)CN(C)C1=O	none (no result: ERa coact inh, ERa coact pot, ERb coact inh, FAK blocker)
N#Cc1cc2c(=O)n3ccccc3nc2n(CCCn2ccnc2)c1=N	ERb coact inh 56
O=C(CSc1ccc(Cl)cc1)c1ccco1	ERa coact inh 80[fluorescence artefact?], ERb coact inh 81
COc1cccc(-c2nnc3sc(-c4cccs4)nn23)c1	ERa coact pot 251 (no result: FAK blocker)
C=CCOC(=O)c1sc(N2C(=O)c3oc4ccccc4c(=O)c3C2c2ccco2)nc1C (stereo not given)	ERa coact inh 54, ERb coact inh 61 (no result: FAK blocker)
CCN1CCN(Cc2ccc(NC(=O)Nc3ccccc3Cl)cc2)CC1	ERa coact pot 261 (no result: FAK blocker)
